Among the targets are RELARELA (p65 homodimer) (Homo sapiens, UniProt Q04206 1-307); p50p50 homodimer (Homo sapiens, UniProt P19838 7-356); RELB subunit;p50 subunit (Homo sapiens;Homo sapiens, UniProt Q01201;P19838 120-401;7-356).
Common to all, as to experiment: protein binding microarray; high values mean tight binding
Settings in all cases: dsDNA, one strand shown

In another test the target is T1, p52p52 homodimer (Homo sapiens, UniProt Q00653 4-332).
T1 sequence: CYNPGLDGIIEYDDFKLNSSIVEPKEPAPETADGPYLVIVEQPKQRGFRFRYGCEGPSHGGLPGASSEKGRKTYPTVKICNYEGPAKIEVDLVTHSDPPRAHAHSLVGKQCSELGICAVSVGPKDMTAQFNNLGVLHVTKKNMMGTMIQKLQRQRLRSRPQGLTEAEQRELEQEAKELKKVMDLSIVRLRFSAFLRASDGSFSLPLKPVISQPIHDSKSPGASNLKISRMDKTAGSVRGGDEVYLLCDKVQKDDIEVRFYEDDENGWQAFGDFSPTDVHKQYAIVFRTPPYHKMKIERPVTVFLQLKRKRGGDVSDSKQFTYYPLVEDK

Test [1] addresses RELA (p65) subunit of heterodimer;p50 subunit (Homo sapiens;Homo sapiens, UniProt Q04206;P19838 1-307;7-356).
The target in test [2] is RELA (p65) subunit of heterodimer;p52 subunit (Homo sapiens;Homo sapiens, UniProt Q04206;Q00653 1-307;4-332).
In another test the target is T2, RELB subunit;p52 subunit (Homo sapiens;Homo sapiens, UniProt Q01201;Q00653 120-401;4-332).
T2 sequence 1: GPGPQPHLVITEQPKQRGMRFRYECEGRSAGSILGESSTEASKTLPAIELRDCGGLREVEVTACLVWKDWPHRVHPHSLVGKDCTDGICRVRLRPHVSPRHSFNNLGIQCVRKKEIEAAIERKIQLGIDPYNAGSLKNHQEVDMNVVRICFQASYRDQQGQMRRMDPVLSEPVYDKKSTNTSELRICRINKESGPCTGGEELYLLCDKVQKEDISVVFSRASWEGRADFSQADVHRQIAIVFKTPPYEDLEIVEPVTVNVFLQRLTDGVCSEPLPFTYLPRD
T2 sequence 2: T1 sequence

For test [3], the target named is C-Rel subunit;p50 subunit (Homo sapiens;Homo sapiens, UniProt Q04864;P19838 1-285;7-356).
The target of test [4] is T3, C-Rel subunit;p52 subunit (Homo sapiens;Homo sapiens, UniProt Q04864;Q00653 1-285;4-332).
T3 sequence 1: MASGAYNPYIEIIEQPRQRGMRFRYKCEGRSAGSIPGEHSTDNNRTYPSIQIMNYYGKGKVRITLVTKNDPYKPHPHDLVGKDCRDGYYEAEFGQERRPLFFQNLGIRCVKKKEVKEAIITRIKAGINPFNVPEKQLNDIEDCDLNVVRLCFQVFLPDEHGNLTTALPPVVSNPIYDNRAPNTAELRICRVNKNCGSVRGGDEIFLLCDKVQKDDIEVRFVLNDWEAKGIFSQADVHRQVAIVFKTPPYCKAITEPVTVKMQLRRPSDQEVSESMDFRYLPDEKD
T3 sequence 2: T1 sequence

RELARELA (p65 homodimer), sequence (Q04206 1-307): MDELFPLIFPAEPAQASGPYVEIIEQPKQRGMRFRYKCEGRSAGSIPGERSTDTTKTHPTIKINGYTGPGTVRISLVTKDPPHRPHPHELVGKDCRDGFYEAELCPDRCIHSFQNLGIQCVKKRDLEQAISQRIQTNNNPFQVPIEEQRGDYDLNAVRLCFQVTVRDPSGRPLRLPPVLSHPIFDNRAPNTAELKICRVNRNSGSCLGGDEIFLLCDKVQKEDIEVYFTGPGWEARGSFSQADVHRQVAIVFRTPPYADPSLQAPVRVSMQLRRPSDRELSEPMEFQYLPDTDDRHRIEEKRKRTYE
RELA (p65) subunit of heterodimer;p50 subunit, sequence (Q04206 1-307, chain 1 of 2): as the sequence (Q04206 1-307) above
RELA (p65) subunit of heterodimer;p50 subunit, sequence (P19838 7-356, chain 2 of 2): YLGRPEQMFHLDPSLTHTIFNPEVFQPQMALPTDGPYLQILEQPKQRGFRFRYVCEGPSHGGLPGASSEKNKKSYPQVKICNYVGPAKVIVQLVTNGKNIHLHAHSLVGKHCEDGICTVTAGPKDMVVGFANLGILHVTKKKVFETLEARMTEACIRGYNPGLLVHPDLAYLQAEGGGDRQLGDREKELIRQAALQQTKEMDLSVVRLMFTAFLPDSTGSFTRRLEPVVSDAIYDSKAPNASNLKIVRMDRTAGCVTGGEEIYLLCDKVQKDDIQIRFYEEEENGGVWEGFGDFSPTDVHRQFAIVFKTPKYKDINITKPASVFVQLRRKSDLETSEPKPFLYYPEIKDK
p50p50 homodimer, sequence (P19838 7-356): as the sequence (P19838 7-356, chain 2 of 2) above

Take AAGAAATTCCC: the binding signal with RELARELA (p65 homodimer) was 2.91 z-score; in the test with p50p50 homodimer it was 1.19 z-score; with p52p52 homodimer it was 1.64 z-score; in [1], 1.53 z-score; in [2] it was 1.32 z-score; with RELB subunit;p50 subunit, 1.27 z-score. Besides, the results for the binding signal (with RELB subunit;p52 subunit; in test [3]; in test [4]) were 1.39 z-score, 1.36 z-score and 1.67 z-score, respectively.

For AAGGGCGTCCT, the binding signal with RELARELA (p65 homodimer) is -1.14 z-score; in the test with p50p50 homodimer, -1.28 z-score; with p52p52 homodimer, -0.61 z-score; in test [1], -1.06 z-score; in [2], -0.909 z-score; in the test with RELB subunit;p50 subunit, -0.994 z-score. The binding signal was -0.788 z-score with RELB subunit;p52 subunit, -1.25 z-score in [3] and -0.659 z-score in test [4].

With GAGAGTTCCCC, the binding signal in the test with RELARELA (p65 homodimer) is 1.61 z-score; with p50p50 homodimer it was 1.06 z-score; with p52p52 homodimer, 1.71 z-score; in [1] it was 1.77 z-score; in test [2], 1.55 z-score; with RELB subunit;p50 subunit, 1.7 z-score. Further, the binding signal with RELB subunit;p52 subunit came to 1.62 z-score; in [3] it was 1.21 z-score; in [4], 1.67 z-score.

On to GGAAGAACCCC, for which the binding signal in the test with RELARELA (p65 homodimer) came out at 0.624 z-score; with p50p50 homodimer it was 0.621 z-score; in the test with p52p52 homodimer, 0.666 z-score; in [1] it was 1.02 z-score; in test [2], 1.03 z-score; in the test with RELB subunit;p50 subunit it was 0.343 z-score. The values for the binding signal (with RELB subunit;p52 subunit; in [3]; in test [4]) were 0.678 z-score, 0.685 z-score and 0.755 z-score, respectively.

For GAATATCCCCC, the binding signal with RELARELA (p65 homodimer) was found to be 0.817 z-score; with p50p50 homodimer it was 1.35 z-score; with p52p52 homodimer, 1.71 z-score; in test [1], 1.94 z-score; in test [2], 1.64 z-score; in the test with RELB subunit;p50 subunit it was 1.97 z-score. For the same sequence, the binding signal came out at 1.9 z-score with RELB subunit;p52 subunit, 1.33 z-score in [3] and 1.58 z-score in test [4].

Take AGAGGCCTCCT: the binding signal with RELARELA (p65 homodimer) was -0.539 z-score; with p50p50 homodimer, -1.92 z-score; in the test with p52p52 homodimer, -0.785 z-score; in test [1], -1.08 z-score; in test [2], -1.07 z-score; with RELB subunit;p50 subunit, -1.08 z-score. Further, the binding signal with RELB subunit;p52 subunit is -0.973 z-score; in [3], -1.66 z-score; in [4], -0.937 z-score.

For GAAGACACCCC, the binding signal with RELARELA (p65 homodimer) was -0.516 z-score; in the test with p50p50 homodimer, -0.135 z-score; in the test with p52p52 homodimer it was -0.303 z-score; in [1], -0.324 z-score; in test [2], -0.316 z-score; in the test with RELB subunit;p50 subunit, -0.183 z-score. In addition, the binding signal with RELB subunit;p52 subunit is 0.105 z-score; in [3], -0.163 z-score; in test [4], -0.242 z-score.

Consider GGAATTACCCC, for which the binding signal was 2.91 z-score with RELARELA (p65 homodimer); 0.961 z-score in the test with p50p50 homodimer; 1.76 z-score with p52p52 homodimer; 1.92 z-score in test [1]; 2.08 z-score in [2]; 1.18 z-score with RELB subunit;p50 subunit. Besides, the binding signal with RELB subunit;p52 subunit was found to be 1.85 z-score; in test [3], 1.44 z-score; in test [4] it was 2.35 z-score.

With AAGTGAACCCT, the binding signal is -0.647 z-score with RELARELA (p65 homodimer); -1.09 z-score with p50p50 homodimer; -0.646 z-score with p52p52 homodimer; -0.987 z-score in test [1]; -0.763 z-score in [2]; -0.923 z-score in the test with RELB subunit;p50 subunit. Moreover, the figures for the binding signal (with RELB subunit;p52 subunit; in [3]; in test [4]) were -0.758 z-score, -1.27 z-score and -0.88 z-score, respectively.

For the sequence GAGAAAACCCT, the binding signal with RELARELA (p65 homodimer) was determined as 0.625 z-score; with p50p50 homodimer, 0.495 z-score; in the test with p52p52 homodimer, 0.559 z-score; in [1], 0.373 z-score; in [2], 0.499 z-score; in the test with RELB subunit;p50 subunit it was 0.0283 z-score. In addition, the binding signal with RELB subunit;p52 subunit worked out at 0.361 z-score; in test [3], 0.245 z-score; in [4], 0.234 z-score.

As to CAGGGAGTCCT, the binding signal with RELARELA (p65 homodimer) is 0.0727 z-score; with p50p50 homodimer, 0.0337 z-score; with p52p52 homodimer, -0.143 z-score; in test [1] it was -0.336 z-score; in test [2], -0.215 z-score; in the test with RELB subunit;p50 subunit, -0.201 z-score. The figures for the binding signal (with RELB subunit;p52 subunit; in test [3]; in test [4]) were -0.323 z-score, -0.383 z-score and -0.23 z-score, respectively.

As to AGATTGACCCT, the binding signal with RELARELA (p65 homodimer) is -0.149 z-score; with p50p50 homodimer, -0.594 z-score; with p52p52 homodimer, -0.42 z-score; in [1], -0.583 z-score; in test [2], -0.704 z-score; in the test with RELB subunit;p50 subunit, -0.635 z-score. Further, the binding signal is -0.605 z-score with RELB subunit;p52 subunit, -0.895 z-score in [3] and -0.787 z-score in test [4].

On to AGAAGCTCCCT, for which the binding signal with RELARELA (p65 homodimer) was -0.425 z-score; with p50p50 homodimer, 0.158 z-score; with p52p52 homodimer, -0.322 z-score; in test [1], -0.103 z-score; in test [2], -0.284 z-score; with RELB subunit;p50 subunit it was -0.0298 z-score. The results for the binding signal (with RELB subunit;p52 subunit; in test [3]; in [4]) were -0.239 z-score, -0.54 z-score and -0.52 z-score, respectively.

As to CAGAATCTCCC, the binding signal with RELARELA (p65 homodimer) was 0.546 z-score; in the test with p50p50 homodimer, 0.713 z-score; in the test with p52p52 homodimer it was -0.063 z-score; in test [1], 0.636 z-score; in [2], 0.291 z-score; with RELB subunit;p50 subunit it was 0.641 z-score. For the same sequence, the binding signal with RELB subunit;p52 subunit was determined as 0.396 z-score; in test [3], 0.223 z-score; in test [4], 0.378 z-score.

Consider GGGGGCCTCCC, for which the binding signal with RELARELA (p65 homodimer) is 0.3 z-score; with p50p50 homodimer, 0.557 z-score; in the test with p52p52 homodimer, 2.41 z-score; in test [1], 1.24 z-score; in test [2], 1.91 z-score; in the test with RELB subunit;p50 subunit, 1.21 z-score. In addition, the binding signal with RELB subunit;p52 subunit was 1.09 z-score; in test [3] it was 1 z-score; in test [4], 1.46 z-score.

The record behind these values is paper PMC3218832.
